Results taken from the supplement of paper PMC10849652.
Targets with a hit are over-represented here; the source holds about 7,900 in all. About 0.6% of all pairs of compound and target were hits. A number with no mark means an inactive call.

Columns and labels:
Assay in all cases: log2 fold change, soluble protein after heating vs DMSO (PISA); higher = thermal stabilisation; K562 cells, 10 uM, 30 min; active = over 0.2 and 3.5 SD of the protein, either way, in both replicates (recomputed)
[1] = compound: NC(=O)Nc1cc(-c2cccc(F)c2)sc1C(=O)N[C@H]1CCCNC1
Summary of the method: (§1)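 K562 cells at 2×10^6 cells/mL were exposed to 10 μM compound for 30 min, then aliquots were heated for 3 min across 48°C-58°C, pooled, and extracted in PBS containing 0.5% NP-40 at 4°C. The supernatant after 21,000xg for 90 min was taken as soluble protein and measured by TMTpro 16plex LC-MS/MS with channel sums equalised. Thermal stability is reported relative to control samples, with values from duplicates. Fold changes are given on a log2 scale.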

[2] = compound: NC(=O)c1cnc(N[C@@H]2CCCC[C@@H]2N)nc1Nc1cccc(-n2nccn2)c1
Summary of the method: as §1

[3] = compound: NC1(c2ccc(-c3nc4ccn5c(=O)[nH]nc5c4cc3-c3ccccc3)cc2)CCC1
Summary of the method: as §1

[4] = compound: NCC(=O)Nc1ccc(-n2nc(C(F)(F)F)cc2-c2ccc3c(ccc4ccccc43)c2)cc1
Summary of the method: as §1

[5] = compound: Nc1ccccc1NC(=O)c1ccc(CNC(=O)OCc2cccnc2)cc1 [entinostat]
Summary of the method: as §1

[6] = compound: O=C(CCCCCCC(=O)Nc1ccccc1)NO [vorinostat]
Summary of the method: as §1

[7] = compound: O=C(CCCCCCNC(=O)c1cnc(N(c2ccccc2)c2ccccc2Cl)nc1)NO [citarinostat]
Summary of the method: as §1

[8] = compound: O=C(O)c1ccc2c(c1)nc(Nc1cccc(Cl)c1)c1ccncc12 [silmitasertib]
Summary of the method: as §1

[9] = compound: O=C1NC(=O)C(c2cnc3ccccn23)=C1c1cn2c3c(cc(F)cc13)CN(C(=O)N1CCCCC1)CC2
Summary of the method: as §1

[10] = compound: c1cc(OCCN2CCCCC2)cc(-c2n[nH]c3ccc(-c4nnc[nH]4)cc23)c1
Summary of the method: as §1

[11] = compound: c1cn2cc(-c3ccc4cn[nH]c4c3)nc(Nc3ccc(N4CCOCC4)cc3)c2n1 [entospletinib]
Summary of the method: as §1

Chain of UniProt P98082 (P98082 whole entry, looked up): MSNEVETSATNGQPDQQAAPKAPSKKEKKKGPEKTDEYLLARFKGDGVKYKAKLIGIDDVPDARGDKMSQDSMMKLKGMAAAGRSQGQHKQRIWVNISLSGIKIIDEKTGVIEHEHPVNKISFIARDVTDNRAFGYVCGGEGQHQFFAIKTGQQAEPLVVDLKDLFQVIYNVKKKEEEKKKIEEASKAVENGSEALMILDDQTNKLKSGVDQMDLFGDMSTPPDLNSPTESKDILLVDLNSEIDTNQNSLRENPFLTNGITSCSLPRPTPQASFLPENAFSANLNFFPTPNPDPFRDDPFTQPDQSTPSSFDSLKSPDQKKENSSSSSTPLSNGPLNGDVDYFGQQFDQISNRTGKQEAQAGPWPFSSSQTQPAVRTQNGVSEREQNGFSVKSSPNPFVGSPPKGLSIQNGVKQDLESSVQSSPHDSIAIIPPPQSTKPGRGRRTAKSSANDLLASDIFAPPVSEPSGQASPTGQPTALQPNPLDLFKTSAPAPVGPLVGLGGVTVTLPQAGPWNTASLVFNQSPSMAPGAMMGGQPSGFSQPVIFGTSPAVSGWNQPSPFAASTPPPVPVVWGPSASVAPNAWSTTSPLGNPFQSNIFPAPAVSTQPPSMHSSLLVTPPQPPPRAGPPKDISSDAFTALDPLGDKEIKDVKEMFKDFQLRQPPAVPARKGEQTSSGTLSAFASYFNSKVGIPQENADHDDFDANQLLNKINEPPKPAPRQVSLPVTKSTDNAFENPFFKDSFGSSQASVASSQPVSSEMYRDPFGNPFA
Chain of UniProt P41091 (P41091 whole entry, looked up): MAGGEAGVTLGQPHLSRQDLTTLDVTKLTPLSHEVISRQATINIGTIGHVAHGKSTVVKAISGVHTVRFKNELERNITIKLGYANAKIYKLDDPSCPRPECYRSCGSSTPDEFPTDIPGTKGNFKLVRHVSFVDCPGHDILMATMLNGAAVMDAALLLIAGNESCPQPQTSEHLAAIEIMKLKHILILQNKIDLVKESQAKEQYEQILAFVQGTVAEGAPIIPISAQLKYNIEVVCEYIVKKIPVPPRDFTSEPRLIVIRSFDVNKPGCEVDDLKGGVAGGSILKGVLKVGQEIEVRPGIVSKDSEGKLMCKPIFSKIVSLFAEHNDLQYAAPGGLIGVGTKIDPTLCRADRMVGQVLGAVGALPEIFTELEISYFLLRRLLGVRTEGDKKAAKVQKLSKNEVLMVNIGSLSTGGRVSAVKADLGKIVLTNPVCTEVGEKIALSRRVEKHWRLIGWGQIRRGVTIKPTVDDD
Chain of UniProt Q01780 (Q01780 whole entry, looked up): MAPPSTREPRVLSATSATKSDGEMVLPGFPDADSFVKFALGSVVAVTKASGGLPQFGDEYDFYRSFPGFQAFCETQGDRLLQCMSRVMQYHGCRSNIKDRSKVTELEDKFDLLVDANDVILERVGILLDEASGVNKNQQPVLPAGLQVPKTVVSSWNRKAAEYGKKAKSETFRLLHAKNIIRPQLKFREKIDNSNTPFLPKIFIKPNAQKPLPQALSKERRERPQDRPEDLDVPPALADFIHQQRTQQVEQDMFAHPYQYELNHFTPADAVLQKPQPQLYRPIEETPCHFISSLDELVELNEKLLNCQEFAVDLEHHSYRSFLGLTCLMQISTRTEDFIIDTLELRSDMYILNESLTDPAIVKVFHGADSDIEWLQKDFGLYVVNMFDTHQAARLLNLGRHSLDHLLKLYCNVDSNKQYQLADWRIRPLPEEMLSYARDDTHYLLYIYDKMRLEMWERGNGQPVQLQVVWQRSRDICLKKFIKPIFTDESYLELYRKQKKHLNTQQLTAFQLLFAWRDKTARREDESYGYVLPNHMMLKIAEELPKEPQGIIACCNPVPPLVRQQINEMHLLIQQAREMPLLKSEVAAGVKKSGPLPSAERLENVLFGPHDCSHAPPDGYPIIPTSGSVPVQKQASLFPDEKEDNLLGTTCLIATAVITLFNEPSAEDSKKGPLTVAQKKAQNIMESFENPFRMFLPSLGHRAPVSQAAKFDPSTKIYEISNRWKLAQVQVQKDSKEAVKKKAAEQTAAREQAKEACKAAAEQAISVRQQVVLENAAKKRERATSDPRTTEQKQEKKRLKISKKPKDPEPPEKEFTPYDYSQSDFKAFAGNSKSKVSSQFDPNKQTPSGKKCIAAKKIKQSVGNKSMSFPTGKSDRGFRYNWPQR
Chain of UniProt Q16531 (Q16531 whole entry, looked up): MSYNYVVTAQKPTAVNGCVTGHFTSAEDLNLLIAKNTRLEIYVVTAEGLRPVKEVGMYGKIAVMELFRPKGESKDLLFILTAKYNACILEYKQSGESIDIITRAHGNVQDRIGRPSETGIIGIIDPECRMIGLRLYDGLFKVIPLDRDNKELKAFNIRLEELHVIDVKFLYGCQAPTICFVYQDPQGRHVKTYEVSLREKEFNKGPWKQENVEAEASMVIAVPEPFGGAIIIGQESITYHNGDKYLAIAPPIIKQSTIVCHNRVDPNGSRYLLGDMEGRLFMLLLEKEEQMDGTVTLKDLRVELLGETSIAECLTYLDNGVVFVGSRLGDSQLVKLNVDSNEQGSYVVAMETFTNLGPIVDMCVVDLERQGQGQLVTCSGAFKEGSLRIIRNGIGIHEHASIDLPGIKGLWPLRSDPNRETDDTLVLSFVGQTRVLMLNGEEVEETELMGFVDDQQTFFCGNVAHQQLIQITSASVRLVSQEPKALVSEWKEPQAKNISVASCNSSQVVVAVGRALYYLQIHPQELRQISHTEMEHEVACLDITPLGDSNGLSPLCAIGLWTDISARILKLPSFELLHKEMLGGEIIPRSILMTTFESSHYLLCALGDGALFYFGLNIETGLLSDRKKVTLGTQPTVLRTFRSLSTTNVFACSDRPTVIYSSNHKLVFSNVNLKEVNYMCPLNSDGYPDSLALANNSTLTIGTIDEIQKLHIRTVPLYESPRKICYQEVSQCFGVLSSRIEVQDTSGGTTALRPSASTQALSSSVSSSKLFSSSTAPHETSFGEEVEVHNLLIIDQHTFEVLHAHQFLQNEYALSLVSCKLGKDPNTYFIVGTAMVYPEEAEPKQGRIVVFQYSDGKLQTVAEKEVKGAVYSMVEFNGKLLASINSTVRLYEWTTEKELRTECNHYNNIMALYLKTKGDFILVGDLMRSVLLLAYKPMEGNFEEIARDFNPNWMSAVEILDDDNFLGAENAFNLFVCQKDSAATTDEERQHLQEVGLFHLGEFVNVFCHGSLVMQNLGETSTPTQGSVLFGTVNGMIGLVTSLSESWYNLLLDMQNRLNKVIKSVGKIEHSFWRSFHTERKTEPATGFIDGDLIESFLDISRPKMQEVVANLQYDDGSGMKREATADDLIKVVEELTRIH
Chain of UniProt Q96DF8 (Q96DF8 whole entry, looked up): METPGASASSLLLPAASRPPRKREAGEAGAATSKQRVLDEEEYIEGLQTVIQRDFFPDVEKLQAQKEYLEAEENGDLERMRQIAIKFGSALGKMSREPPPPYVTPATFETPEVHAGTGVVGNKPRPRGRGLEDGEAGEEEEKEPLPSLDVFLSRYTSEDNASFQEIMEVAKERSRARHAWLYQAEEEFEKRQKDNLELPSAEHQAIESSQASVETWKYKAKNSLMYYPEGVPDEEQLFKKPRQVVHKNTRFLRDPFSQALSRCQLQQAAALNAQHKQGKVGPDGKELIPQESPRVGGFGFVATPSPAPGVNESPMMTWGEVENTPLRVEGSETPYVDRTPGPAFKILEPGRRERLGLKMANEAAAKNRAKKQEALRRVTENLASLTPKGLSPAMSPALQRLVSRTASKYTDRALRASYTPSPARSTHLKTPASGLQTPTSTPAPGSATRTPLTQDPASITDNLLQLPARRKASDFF
Chain of UniProt Q58WW2 (Q58WW2 whole entry, looked up): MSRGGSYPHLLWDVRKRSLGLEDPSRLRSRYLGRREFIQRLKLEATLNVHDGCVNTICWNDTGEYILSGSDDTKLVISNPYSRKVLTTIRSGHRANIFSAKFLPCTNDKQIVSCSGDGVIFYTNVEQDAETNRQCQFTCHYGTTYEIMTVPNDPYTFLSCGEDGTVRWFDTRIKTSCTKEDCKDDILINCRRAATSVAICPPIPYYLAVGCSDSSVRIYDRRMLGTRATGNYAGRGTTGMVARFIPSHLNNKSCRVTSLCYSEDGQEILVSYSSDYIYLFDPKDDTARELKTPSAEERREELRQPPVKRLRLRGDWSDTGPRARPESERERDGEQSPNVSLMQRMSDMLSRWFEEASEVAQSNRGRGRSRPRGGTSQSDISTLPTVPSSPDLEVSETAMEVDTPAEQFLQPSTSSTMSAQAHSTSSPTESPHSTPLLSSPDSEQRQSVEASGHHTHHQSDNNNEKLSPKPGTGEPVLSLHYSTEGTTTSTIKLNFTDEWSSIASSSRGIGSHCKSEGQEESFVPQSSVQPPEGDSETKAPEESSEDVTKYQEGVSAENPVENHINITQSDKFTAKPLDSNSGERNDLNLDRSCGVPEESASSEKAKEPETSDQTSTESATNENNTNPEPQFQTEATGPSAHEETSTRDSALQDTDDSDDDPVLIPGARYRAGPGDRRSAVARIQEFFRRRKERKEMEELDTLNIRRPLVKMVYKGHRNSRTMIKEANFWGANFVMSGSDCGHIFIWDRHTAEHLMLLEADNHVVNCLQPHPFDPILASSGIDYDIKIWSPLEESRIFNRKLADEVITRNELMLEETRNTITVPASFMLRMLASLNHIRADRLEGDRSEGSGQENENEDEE
Chain of UniProt Q9NYP7 (Q9NYP7 whole entry, looked up): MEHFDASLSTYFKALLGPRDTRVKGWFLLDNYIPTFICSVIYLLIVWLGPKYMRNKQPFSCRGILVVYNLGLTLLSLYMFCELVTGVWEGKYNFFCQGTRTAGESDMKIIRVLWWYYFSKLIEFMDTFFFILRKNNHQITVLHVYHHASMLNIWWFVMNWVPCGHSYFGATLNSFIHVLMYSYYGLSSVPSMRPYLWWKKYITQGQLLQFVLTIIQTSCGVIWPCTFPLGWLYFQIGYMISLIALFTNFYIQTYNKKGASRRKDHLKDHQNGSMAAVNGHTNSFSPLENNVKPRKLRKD
Chain of UniProt Q96GE9 (Q96GE9 whole entry, looked up): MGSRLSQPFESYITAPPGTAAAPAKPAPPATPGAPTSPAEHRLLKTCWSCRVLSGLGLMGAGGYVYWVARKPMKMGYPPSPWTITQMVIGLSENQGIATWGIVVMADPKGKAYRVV

Target | log2 fold change [1] | log2 fold change [2] | log2 fold change [3] | log2 fold change [4] | log2 fold change [5] | log2 fold change [6] | log2 fold change [7] | log2 fold change [8] | log2 fold change [9] | log2 fold change [10] | log2 fold change [11]
DTWD2 (UniProt Q8NBA8) | 0.284 | -0.03 | -0.058 | 0.068 | -0.079 | 0 | 0.152 | 0.089 | 0.26 | -0.123 | 0.127
DDB1 (UniProt Q16531) | 0.027 | -0.025 | -0.024 | -0.004 | -0.022 | -0.021 | 0.02 | -0.002 | -0.018 | -0.03 | 0.001
DHCR24 (UniProt Q15392) | -0.022 | -0.037 | 0.048 | -0.024 | -0.082 | -0.012 | 0 | -0.018 | 0.041 | 1.08 (active) | -0.016
CUX1 isoform 3 (UniProt P39880) | -0.016 | -0.006 | -0.034 | -0.076 | -0.028 | 0.034 | 0.019 | 0.046 | -0.022 | -0.004 | 0.016
DBR1 (UniProt Q9UK59) | 0.002 | -0.017 | -0.002 | 0.052 | -0.023 | -0.215 (active) | 0.014 | -0.012 | -0.004 | -0.072 | 0
ESS2 (UniProt Q96DF8) | 0.036 | 0.048 | -0.078 | 0.069 | -0.027 | -0.012 | 0.014 | 0.04 | 0.033 | -0.017 | 0.118
EXOC8 (UniProt Q8IYI6) | 0.044 | -0.044 | -0.373 (active) | -0.039 | 0.108 | 0.051 | 0.084 | 0.035 | 0.045 | -0.062 | -0.013
DCAF6 isoform 3 (UniProt Q58WW2) | 0 | 0.019 | 0.026 | 0.007 | -0.005 | 0.003 | 0.021 | 0.045 | -0.009 | -0.008 | -0.008
FADS3 (UniProt Q9Y5Q0) | -0.086 | -0.096 | -0.074 | 0.079 | -0.06 | 0.024 | 0.022 | -0.008 | 0.259 | -0.034 | 0.035
EIF2S3 (UniProt P41091) | 0.034 | 0.006 | 0.163 | 0.025 | -0.001 | 0 | -0.044 | -0.001 | 0.066 | -0.154 | -0.051
FAM118B (UniProt Q9BPY3) | -0.034 | -0.118 | -0.381 (active) | -0.027 | 0.047 | 0.064 | 0.052 | -0.082 | -0.13 | -0.078 | -0.011
DNM2 (UniProt P50570) | -0.019 | -0.037 | -0.153 | -0.023 | 0.005 | 0.03 | 0.051 | -0.054 | 0.008 | -0.014 | -0.017
EEF1AKNMT (UniProt Q8N6R0) | -0.025 | -0.061 | -0.109 | -0.017 | 0.038 | 0.161 | -0.002 | 0.059 | 0.055 | 0.031 | 0.059
EDC4 (UniProt Q6P2E9) | -0.06 | -0.024 | -0.026 | -0.082 | 0.026 | -0.023 | 0.035 | -0.05 | -0.066 | -0.253 (active) | 0.044
ERCC6 (UniProt Q03468) | -0.288 | -0.022 | -0.062 | 0.034 | -0.191 | -0.003 | -0.213 | 0.079 | 0.013 | -0.236 | 0.045
DNAH11 (UniProt Q96DT5) | -0.099 | -0.064 | 0.346 | 0.044 | -0.032 | -0.24 | -0.213 | 0.197 | -0.098 | -0.09 | 0.115
EXOSC10 (UniProt Q01780) | -0.49 | -0.054 | 0.014 | -0.189 | -0.339 | 0.039 | -0.125 | 0.041 | -0.044 | 0.01 | 0.1
DAB2 (UniProt P98082) | -0.006 | -0.033 | -0.124 | 0.016 | -0.026 | -0.066 | 0.037 | 0.102 | 0.001 | -0.041 | 0.043
DCTPP1 (UniProt Q9H773) | -0.051 | 0.117 | -0.014 | 0.028 | 0.062 | -0.093 | 0.005 | -0.003 | -0.001 | 0.008 | -0.008
DCAF16 (UniProt Q9NXF7) | -0.122 | -0.109 | -0.09 | -0.036 | 0.02 | 0.004 | 0.07 | 0.082 | -0.09 | -0.041 | 0
CTU1 (UniProt Q7Z7A3) | 0.038 | -0.015 | -0.199 | -0.142 | 0.023 | 0.075 | 0.049 | 0.021 | 0 | 0.008 | 0.006
DTYMK (UniProt P23919) | 0.005 | -0.011 | -0.169 | -0.014 | -0.035 | 0.043 | 0.047 | -0.04 | -0.058 | -0.071 | 0.013
FAM118A (UniProt Q9NWS6) | 0.052 | -0.129 | -0.351 | 0.015 | 0.149 | 0.054 | -0.289 | 0.166 | -0.088 | 0.322 | 0.248
DMAC1 (UniProt Q96GE9) | 0.136 | 0.031 | 0.015 | -0.07 | -0.004 | 0.019 | -0.003 | -0.185 | -0.427 | 0.113 | 0.073
ELOVL5 isoform 2 (UniProt Q9NYP7) | -0.07 | 0.001 | -0.194 | -0.065 | 0.056 | 0.062 | 0 | 0.098 | 0.035 | -0.158 | 0.063
EHBP1L1 (UniProt Q8N3D4) | -0.091 | -0.04 | -0.039 | -0.039 | 0 | 0.054 | 0.041 | 0.015 | -0.043 | -0.101 | -0.013
FAM83D (UniProt Q9H4H8) | -0.031 | -0.073 | -0.072 | 0.075 | 0.008 | 0.066 | 0.115 | 0.048 | -0.058 | 0.059 | 0.028
